Screening results (PubChem BioAssay)
Hedgehog inh: Sonic Hedgehog pathway inhibition. Shh-LIGHT2 Gli-luciferase reporter, 30 h. 22,000 tested, 2.1% active. inhibition, % (concentration not given with the values);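 active = mean inhibition across valid replicates above about 65%, limit read from the data; inconclusive = mean under the limit, yet half or more replicates past it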;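 also: pathway switched on by Shh-conditioned medium diluted 1 in 25 in low serum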
YB-1 expr inh: YB-1 expression inhibition; 30,000 tested, 0.37% active; delta delta Cp (YB-1 minus CDIP) (test concentration not listed); U2OS, qRT-PCR YB-1 vs CDIP delta delta Cp, 16 h; hits give high values; zero = DMSO, each unit about twofold; AID 434959;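 active = delta delta Cp rounded down to an integer at or above 3, about 3 SD of DMSO wells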;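 also: higher means less YB-1 transcript or more CDIP transcript relative to DMSO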
PD-1 reverse act: reversal of PD-1 mediated T-cell inhibition; primary human CD4 T cells, PD-L1 beads, CellTiter-Glo 96 h; activation, % (test concentration not listed); 29,000 tested, under 10 active; AID 2316; call rule not given here;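 also: 0% = median vehicle wells and 100% = positive control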
MITF inhib: blocks MITF activity; inhibition, % (test concentration not listed); TRPM1 promoter luciferase, luminescence, 24 h; 37,000 tested, 0.28% active; in the data active = inhibition above about 85%; inconclusive = no clear call, values can overlap the other calls; inactive = below about 68%;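 also: human melanocyte line stably carrying TRPM1 promoter luciferase reporter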
NOMO-1 viab: STK33 inhibitor candidate reducing NOMO-1 cell viability; AID 2330; NOMO-1 AML viability, CellTiter-Glo luminescence, 72 h; 37,000 tested, 7.5% active; inhibition, % (test concentration not listed); in the data active = inhibition above about 80%; inconclusive = no clear call, values can overlap the other calls
* hit, by the source's call; ? = inconclusive; · = no result shown. In the library only some 7.4% were active in any assay of this set; here they are far more common.

SMILES | Hedgehog inh | YB-1 expr inh | PD-1 reverse act | MITF inhib | NOMO-1 viab
O=C1CC(c2ccccc2)Oc2cc(O)cc(O)c21 (centres undefined) | -8 | -0.075 | -2 | -30 | 10
CCc1cc(-c2n[nH]c(C)c2-c2nc(C)cs2)c(O)cc1OCc1ccc([N+](=O)[O-])cc1 | · | · | -3 | 58 | 109*
COC(=O)CCCCCCC(=O)N/N=C/[C@H](O)[C@H](O)[C@@H](O)[C@H](C)O | · | -0.3 | · | · | ·
C[C@H](CO)N1C[C@H](C)[C@H](CN(C)S(=O)(=O)c2ccc(F)cc2)Oc2c(NC(=O)Nc3ccc4c(c3)OCO4)cccc2C1=O | 92* | -0.38 | -1 | -11 | 18
C[C@H](CO)N1C[C@H](C)[C@H](CN(C)Cc2ccc(C(=O)O)cc2)Oc2ccc(NC(=O)c3ccncc3)cc2C1=O | -47 | 0.32 | 0 | 1 | -10
CCOC(=O)Nc1cc(=O)c2ccccc2o1 | -56 | 0.056 | 3 | -10 | 119*
COc1ccc(NC(=O)CN(c2cc(Cl)cc(Cl)c2)S(C)(=O)=O)cc1OC | · | · | 1 | 10 | -2
C[C@H]1CN([C@@H](C)CO)C(=O)Cc2cc(NC(=O)Nc3ccc4c(c3)OCO4)ccc2O[C@H]1CN(C)Cc1ccc(Cl)c(Cl)c1 | · | -0.62 | 2 | 11 | 113*
Cc1ccc(S(=O)(=O)N(C)C[C@@H]2Oc3ccc(NC(=O)NC(C)C)cc3CC(=O)N([C@@H](C)CO)C[C@@H]2C)cc1 | 13 | 0.14 | 0 | 10 | 98*
C[C@H]1CN([C@@H](C)CO)C(=O)c2cccc(NC(=O)c3ccc(-c4nccs4)cc3)c2O[C@H]1CN(C)Cc1ccc(C(F)(F)F)cc1 | -31 | -0.25 | · | 3 | 72
COc1ccc(NC(=O)Nc2ccc3c(c2)C(=O)N([C@@H](C)CO)C[C@H](C)[C@@H](CN(C)Cc2ccncc2)O3)cc1 | 18 | 0.091 | 1 | -9 | 22
C[C@@H]1CN([C@H](C)CO)C(=O)Cc2cc(NC(=O)Nc3ccc(F)cc3)ccc2O[C@H]1CN(C)Cc1ccc(C(=O)Nc2ccccc2N)cc1 | · | -0.17 | 0 | -3 | 15
Cc1ccc(S(=O)(=O)Nc2ccc3c(c2)CC(=O)N([C@@H](C)CO)C[C@@H](C)[C@@H](CN(C)Cc2ccc(Oc4ccccc4)cc2)O3)cc1 | 27 | 0.2 | -3 | 41 | 115*
O=C(NCc1ccco1)C1CC(c2ccccc2O)=NO1 (centres undefined) | · | · | · | -12 | 19
NS(=O)(=O)c1ccc(CCNC(=O)c2cc(-c3cccnc3)nc3ccc(Br)cc23)cc1 | · | · | · | -35 | 15
C[C@H]1CN([C@@H](C)CO)C(=O)c2cc(NC(=O)C3CCCCC3)ccc2O[C@H]1CN(C)Cc1ccc(C(=O)Nc2ccccc2N)cc1 | · | 0.11 | -4 | 28 | 110*
C[C@H](CO)N1C[C@H](C)[C@@H](CN(C)C(=O)Nc2ccccc2)Oc2c(NS(=O)(=O)c3ccc(Cl)cc3)cccc2C1=O | -114 | -0.13 | -3 | -13 | 25
C[C@@H]1CN([C@@H](C)CO)C(=O)c2cccc(NC(=O)Nc3ccc4c(c3)OCO4)c2O[C@H]1CN(C)Cc1ccc(C(F)(F)F)cc1 | -26 | 0.18 | -6 | 50 | 109*
C[C@H](CO)N1C[C@H](C)[C@H](CN(C)Cc2ccc(C(=O)Nc3ccccc3N)cc2)Oc2ccc(NC(=O)Cn3cnnn3)cc2CC1=O | · | -0.39 | 0 | 0 | 97*
Cc1cc(O)cc(=O)n1Cc1cccnc1 | · | 0.17 | 0 | -5 | 8
C[C@H]1CN([C@@H](C)CO)C(=O)c2cccc(NC(=O)Nc3ccc4c(c3)OCO4)c2O[C@@H]1CN(C)Cc1ccc(C(=O)Nc2ccccc2N)cc1 | · | -0.54 | -4 | 3 | 127*
C[C@@H]1CN([C@@H](C)CO)C(=O)c2cccc(NC(=O)C3CCOCC3)c2O[C@@H]1CN(C)Cc1ccc(C(=O)Nc2ccccc2N)cc1 | · | -0.25 | -2 | 6 | 126*
C[C@@H]1CN([C@H](C)CO)C(=O)Cc2cc(NC(=O)C3CCCCC3)ccc2O[C@H]1CN(C)C(=O)Nc1cccc2ccccc12 | -19 | 0.33 | · | -37 | -17
C[C@@H]1CN([C@@H](C)CO)C(=O)c2cccc(NC(=O)Nc3ccc4c(c3)OCO4)c2O[C@@H]1CN(C)C(=O)Nc1ccc2c(c1)OCO2 | -1 | 0.38 | 0 | -11 | 55
C[C@H]1CN([C@@H](C)CO)C(=O)c2cccc(NC(=O)c3nc4ccccc4s3)c2O[C@H]1CN(C)Cc1ccc(C(=O)O)cc1 | 8 | -0.7 | -2 | -1 | 19
SMILES | Hedgehog inh | YB-1 expr inh | PD-1 reverse act | MITF inhib | NOMO-1 viab
C[C@@H]1CCCCO[C@H](CN(C)C(=O)Nc2ccc(C(F)(F)F)cc2)[C@@H](C)CN([C@H](C)CO)C(=O)c2cc(NC(=O)Cc3ccccc3)ccc2O1 | 23 | -0.28 | · | -9 | 33
COC(=O)Nc1nc2ccc(C(=O)c3cccs3)cc2[nH]1 | 62 | 0.59 | -23 | 7 | 94*
Cc1ccc2cc3c(nc2c1)N(c1ccc(C(=O)NCc2ccco2)cc1)CC3 | 35 | -0.34 | -1 | -25 | 116*
C[C@@H]1CN([C@H](C)CO)C(=O)c2cc(NC(=O)Nc3ccc(C(F)(F)F)cc3)ccc2O[C@H]1CN(C)Cc1ccc(C(=O)Nc2ccccc2N)cc1 | · | -0.22 | 0 | 7 | 54
C[C@H](CO)N1C[C@H](C)[C@@H](CN(C)Cc2ccc(Oc3ccccc3)cc2)Oc2ccc(NC(=O)CCC(F)(F)F)cc2C1=O | · | -0.12 | 0 | -8 | 2
C[C@@H]1CCCCO[C@@H](CN(C)CC2CCCCC2)[C@@H](C)CN([C@H](C)CO)C(=O)c2cc(NC(=O)Nc3ccc(F)cc3)ccc2O1 | · | 0.072 | -3 | -6 | 115*
C[C@@H]1CN([C@@H](C)CO)C(=O)c2cccc(NC(=O)c3ccc(-c4nccs4)cc3)c2O[C@H]1CN(C)CC1CC1 | 3 | 0.34 | · | 19 | 33
C/C(=N\O)C(=O)Nc1cccc(C(F)(F)F)c1 | -24 | 0.19 | 2 | 11 | 6
C[C@@H]1CN([C@H](C)CO)C(=O)c2cccc(NC(=O)Nc3ccccc3)c2O[C@H]1CN(C)Cc1ccc(C(=O)O)cc1 | 23 | 0.27 | · | 8 | -3
C[C@@H]1CN([C@@H](C)CO)C(=O)c2cc(NC(=O)Cc3ccccc3)ccc2O[C@@H]1CN(C)C(=O)NC1CCCCC1 | · | -0.058 | · | 5 | 1
C[C@H](CO)N1C[C@H](C)[C@H](CN(C)Cc2ccc(C(=O)Nc3ccccc3N)cc2)Oc2ccc(NC(=O)CCC(F)(F)F)cc2CC1=O | · | -0.5 | -7 | 24 | 141*
CCOc1ccc(NC(=O)c2c(NC(=O)c3ccco3)sc3c2CCCCC3)cc1 | · | · | · | 22 | 110*
C[C@H]1CN([C@@H](C)CO)C(=O)c2cccc(NS(=O)(=O)c3ccccc3)c2O[C@H]1CN(C)Cc1ccc(C(=O)Nc2ccccc2N)cc1 | · | 0.063 | 0 | 11 | 120*
C=CC(C)(C)[C@@]12C[C@H]3C(=O)Nc4ccccc4C(=O)N3[C@@H]1Nc1ccccc12 | -11 | -0.54 | 2 | -8 | 92*
C=C1C(C2(C)C=CC(=O)C(C)(C)C2CC(=O)OC)CC[C@@]2(C)[C@H](c3ccoc3)OC(=O)C3OC132 (some centres undefined) | ? | 0.62 | · | 66 | 110*
O=C(CN1CC(=O)Oc2ccccc21)OCC(=O)c1ccccc1 | 28 | 0.12 | -1 | 31 | 103*
C[C@@H]1CCCCO[C@@H](CN(C)C(=O)Cc2ccccc2)[C@@H](C)CN([C@H](C)CO)C(=O)c2cc(N(C)C)ccc2O1 | · | -0.77 | · | 6 | 20
